# Experimental data: PubChem BioAssay (NCI)
# This is part of a sample that, as a whole, favours compounds with a hit. Of some 83,000 tested, about 20% had one in any assay.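 Testing used 96-well plates and a 48-hour single-concentration exposure. Example: -40 means 40% of the starting cells died.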 Unmarked numbers belong to inactive results. The source made the active and inactive calls. Rule for the calls: active = growth percent below 10; inactive = the rest.
# Tested on: HL-60(TB) leukemia
# Experiment: NCI-60 one-dose screen, 48 h (100 = growth as untreated, 0 = no growth, -100 = all killed)
# Settings: 10 µM unless noted
row,Structure (SMILES),growth
1,O=C(CSc1nnc(-c2ccc3nc(-c4ccc(Cl)cc4)[nH]c3c2)o1)Nc1ccc(Cl)cc1,-20.9% (active)
2,COc1cc(NC(=O)C(C)C)ccc1C(=O)NC(=S)Nc1ccc(S(N)(=O)=O)cc1,92.5%
3,c1ccc(CSc2nnc(-c3ccc4nc(-c5ccccc5)[nH]c4c3)o2)cc1,83.5%
4,O=C(Cn1c(/C=C/c2ccccc2)nc2ccccc2c1=O)Nc1ccc(Cl)cc1,99.2%
5,CCC(C)(C)c1ccc(OCCCCCCN2CCN(c3ccncc3)CC2)cc1,-62.2% (active)
6,COc1ccc(-c2ccnc(SCc3cc4ccccc4[nH]c3=O)n2)cc1OC,87%
7,COc1ccc2c(c1)C(=O)N(C)C2C1c2c(cc3c(c2OC)OCO3)CCN1C (stereo not drawn),-6.5% (active)
8,CNc1nc2ccccc2n2c(-c3ccc(O)c(O)c3)cnc12,-19.6% (active)
9,N/C(=N\c1nc2ccccc2s1)NC(=O)NCCCCCCO,45.8%
10,COc1ccc(-c2cc(-c3ccccc3)c(C#N)c(=O)[nH]2)cc1S(N)(=O)=O,142%
11,O=C(CSc1nc2ccccc2c(=O)[nH]1)NCCN1CCCCC1,94.4%
12,Cn1cc(-c2cc3nc(-c4cn(C)c5ncccc45)cc(N)n3n2)c2cc(F)ccc21,7.11% (active)
13,COc1ccc(/C=N/NC(=O)Cn2nc(Cc3ccc(OC)cc3)c3onc(C)c3c2=O)cc1,27.6%
14,O=C(Nc1ccc(Cl)c(C(F)(F)F)c1)c1cncc(C#Cc2cnc3ccc(N4CCOCC4)nn23)c1,-21.7% (active)
15,N#Cc1c(-c2ccc(Cl)cc2)cc(-c2ccccc2)nc1OCc1ccccc1,77.3%
16,COc1ccc(/C=C/c2n(Cc3ccc4ccccc4c3)c3ccccc3[n+]2Cc2ccc3ccccc3c2)cc1,-5.59% (active)
17,CN(C)CCNC(=O)OCCCCOc1cc(O)c2c(=O)cc(-c3ccccc3)oc2c1,-61.6% (active)
18,Clc1cccc(Cl)c1/C=C/c1cc(/C=C/c2ccc(Br)cc2)c2ccccc2n1,101%
19,COc1cc(/C=C/C(=O)c2ccc(NC(=O)CSc3nnc(-c4c[nH]c5ccccc45)n3-c3ccccc3)cc2)cc(OC)c1OC,38.6%
20,O=C(c1ccc(F)cc1)C(c1c[nH]c2ccccc12)c1c[nH]c2ccccc12,41.8%
21,COc1cc(NC(=O)CSc2nnc(-c3ccc4nc(-c5ccc(Cl)cc5)[nH]c4c3)o2)cc(OC)c1OC,56.6%
22,Cn1cc(-c2cc(N)n3nc(-c4c[nH]c5ccc(F)cc45)cc3n2)c2cccnc21,-54% (active)
23,O=c1oc2ccc(-c3ccc(F)cc3F)cc2c(=O)n1-c1ccc(Cl)c(C(F)(F)F)c1,1.38% (active)
24,COc1cc(/C=C/C(=O)c2cnn(-c3cc(=O)[nH]c4ccccc34)c2C)cc(OC)c1OC,0.36% (active)
25,CCCCCCCCc1ccc(S(=O)(=O)Nc2ccc(CC)cc2C(=O)O)cc1,120%
26,O=C(N/N=C/c1ccc(-c2cccc([N+](=O)[O-])c2)o1)c1[nH]c2ccc(Br)cc2c1-c1ccccc1,-36.5% (active)
27,COc1ccc2[nH]cc(-c3cc(N)n4nc(-c5c[nH]c6ccccc56)cc4n3)c2c1,-44.7% (active)
28,Cn1cc(/C=C(/SS/C(=C/c2cn(C)c3cccc(C(=O)O)c23)C(=O)O)C(=O)O)c2c(C(=O)O)cccc21,99.2%
